Assay results reported in PubChem BioAssay (NCI).
The panel holds about 83,000 compounds, 20% with a hit somewhere; the sample as a whole holds those more often.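 Each cell line was grown in a 96-well plate and treated with one concentration of compound for 48 hours. Values below 10 were considered active.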 Values without a mark were called inactive. Active and inactive are the calls of the source.

Columns and labels:
Assay in all cases: NCI-60 one-dose screen, 48 h (100 = growth as untreated, 0 = no growth, -100 = all killed)
Details in all cases: 10 µM unless noted
NCI-H23 lung = test system: NCI-H23 lung
NCI-H226 lung = test system: NCI-H226 lung
NCI-H322M lung = test system: NCI-H322M lung
HOP-62 NSCLC = test system: HOP-62 NSCLC
NCI-H460 lung = test system: NCI-H460 lung
HOP-92 NSCLC = test system: HOP-92 NSCLC
NCI-H522 lung = test system: NCI-H522 lung
A549/ATCC NSCLC = test system: A549/ATCC NSCLC
786-0 renal = test system: 786-0 renal
COLO 205 colon = test system: COLO 205 colon
DU-145 prostate = test system: DU-145 prostate
K-562 leukemia = test system: K-562 leukemia
MALME-3M melanoma = test system: MALME-3M melanoma
MDA-MB-231 breast = test system: MDA-MB-231 breast
RXF 393 renal = test system: RXF 393 renal
SF-268 CNS = test system: SF-268 CNS
SF-295 CNS = test system: SF-295 CNS
SF-539 CNS = test system: SF-539 CNS
UACC-257 melanoma = test system: UACC-257 melanoma
M14 melanoma = test system: M14 melanoma

Structure (SMILES) | growth (NCI-H23 lung) | growth (NCI-H226 lung) [%] | growth (NCI-H322M lung) | growth (HOP-62 NSCLC) | growth (NCI-H460 lung) | growth (HOP-92 NSCLC) | growth (NCI-H522 lung) | growth (A549/ATCC NSCLC) | growth (786-0 renal) | growth (COLO 205 colon) | growth (DU-145 prostate) | growth (K-562 leukemia) | growth (MALME-3M melanoma) | growth (MDA-MB-231 breast) | growth (RXF 393 renal) | growth (SF-268 CNS) | growth (SF-295 CNS) | growth (SF-539 CNS) | growth (UACC-257 melanoma) | growth (M14 melanoma)
C=C(C)[C@@H]1CC[C@]2(C(N)=O)CC[C@]3(C)[C@H](CC[C@@H]4[C@@]5(C)CC[C@H](OCCC#N)C(C)(C)[C@@H]5CC[C@]43C)[C@@H]12 | 91.3% | 84.1 | 73.3% | 95% | 79% | 78.1% | 77.5% | 74.6% | 94.8% | 86.1% | 94.7% | 74.3% | 101% | 73.2% | 86.8% | 74.1% | 79.5% | 91.6% | 101% | 90.2%
C=CCOC(=O)C1=C(C)N(CC)C(=O)NC1c1c(Cl)n(C)c2ccccc12 (stereo not given) | 96% | 106 | 78.8% | 103% | 99% | 68.1% | 85.3% | 87.6% | 95.7% | 108% | 106% | 99.1% | 99.3% | 96.7% | 108% | 92.9% | 88.6% | 98.4% | 98.4% | 88.6%
Cc1ccc(C(=O)Nc2cccc(C#Cc3cccc4[nH]nc(N)c34)c2)cc1C(F)(F)F | 51.8% | 55.8 | 79.2% | 58.7% | 75.6% | 63.8% | 60.2% | 67.5% | 62.6% | 40.2% | 78.4% | 6.95% (active) | 6.04% (active) | 55.4% | 41.2% | 60.8% | 78.1% | 8.47% (active) | 68% | 21.6%
N#CC1CCc2c(c(-c3ccc4nc(N)sc4c3)nc3ccc4[nH]ncc4c23)C1 (stereo not given) | 36.9% | 51.1 | 70.5% | 54.5% | 12.4% | 70.3% | 40.2% | 46% | 49.3% | 40.5% | 35.4% | 29.8% | 68.8% | 54.9% | 1.38% (active) | 63.1% | 23.1% | -0.136% (active) | 88.7% | 19.8%
CN(C)CCCC1(c2ccc(F)cc2)OCc2cc(-c3cc4ccccc4s3)ccc21 (stereo not given) | 76.8% | 67.9 | 56.8% | -65.8% (active) | -78.1% (active) | 26.8% | -9.87% (active) | -67.1% (active) | 57.8% | -65.6% (active) | 18% | -17.5% (active) | -77.4% (active) | -42.4% (active) | 34.8% | 38.3% | 70.4% | -58.8% (active) | -29.1% (active) | -68.7% (active)
O=C1/C(=C/c2ccccc2F)CN(C(=O)C(Cl)Cl)C/C1=C\c1ccccc1F | -33.2% (active) | 39.4 | -18.5% (active) | 13.8% | -74.2% (active) | -27.9% (active) | -49.8% (active) | -2.28% (active) | -71.9% (active) | -57.6% (active) | -63.4% (active) | -2.29% (active) | -47% (active) | -49.1% (active) | -76.3% (active) | -0.301% (active) | -46.2% (active) | -85.9% (active) | -17.5% (active) | -43.7% (active)
CN(C)CCCC1(c2ccc(F)cc2)OCc2cc(-c3ccc4cc[nH]c4c3)ccc21 (stereo not given) | 86.6% | 95.2 | 65% | 74.9% | -10.5% (active) | 45.9% | 61.5% | 49.1% | 78.1% | 9.88% (active) | 35.7% | -20.1% (active) | 11% | 16% | 45.8% | 54% | 74.5% | 67.8% | 79.1% | -56.8% (active)
O=C(/C=C/c1ccccc1)c1ccc(Nc2nc(Nc3ccc(F)cc3)nc(Nc3ccc(Cl)cc3)n2)cc1 | 83.9% | 96.1 | 94.5% | 102% | 82.1% | 48.1% | 87.6% | 112% | 86.8% | 70.6% | 97.7% | 70.9% | 109% | 81.5% | 134% | 88.1% | 69.3% | 97.2% | 110% | 81.2%
Cc1ccc(CNc2c3ccccc3nc3ccccc23)cc1 | 29.3% | 41.5 | 39.7% | 43.7% | 8.75% (active) | 3.24% (active) | 49% | 26.1% | 25.4% | 0.281% (active) | 33.5% | 2.99% (active) | 16.2% | 43.2% | 10.1% | 51.9% | 31.3% | 18.1% | 39.4% | 28%
O=C(Cc1ccc(/C=C/C(=O)c2ncc[nH]2)cc1)Nc1cc(C(F)(F)F)cc(C(F)(F)F)c1 | 93.9% | 103 | 96.4% | 106% | 93.7% | 116% | 96.6% | 81.1% | 52.2% | 102% | 86.2% | 18.9% | 92.1% | 92.6% | 67.8% | 88.2% | 93.7% | 73.7% | 100% | 89.6%
O=C(Nc1ncc(Cc2cc(C(F)(F)F)ccc2Cl)s1)c1cccs1 | 58.2% | 76.5 | 65.5% | 42.5% | 32.2% | 47.1% | 35.2% | 37.8% | 79.6% | 56.2% | 72.7% | 10.7% | 50.7% | 77.8% | 42.7% | 63.9% | 41% | 79.7% | 73.3% | 49.3%
CCN1C2CCC1/C(=C\c1ccc(F)cc1)C(=O)/C2=C/c1ccc(F)cc1 | 29.2% | 51.6 | 42.9% | 46% | 46.4% | 38.1% | 36.7% | 52.6% | 42.5% | 20.7% | 9.04% (active) | 20.5% | 55.7% | 62.5% | 57.9% | 38.4% | 36.3% | 51.8% | 50.8% | 35.9%
Cc1ccc2c(-n3nc(C#N)c(C#N)c3N)cc(=O)[nH]c2c1 | 88.9% | 78.7 | 66.8% | 68.1% | 81.1% | 84.3% | 77% | 91% | 85.3% | 97.8% | 94% | 76% | 78.2% | 85.5% | 100% | 94.4% | 94% | 89.8% | 87.9% | 84.9%
COc1ccc(-c2nc(/C=C3\C(=O)N(C)c4ccccc43)c3ccccn23)cc1 | 76.2% | 63.8 | 88.3% | 62.7% | 63.4% | 84.1% | 58.7% | 88.7% | 38.3% | 119% | 93% | 95.9% | 72.5% | 85.2% | 67.4% | 66% | 83.2% | 72.7% | 86% | 99.1%
CCOc1cccc(/C=N/NC(=O)c2cccc(Nc3ccnc(C(F)(F)F)c3)c2)c1O | 24.9% | 32.9 | 36.5% | 12.3% | 7.86% (active) | 51.3% | 40.4% | 38% | 2.63% (active) | 37% | 19.2% | 28.7% | 30.9% | 45% | 47.4% | 26.7% | 30.3% | 14.8% | 37.3% | -6.87% (active)
